The record followed here is the supplement of paper PMC12808144.

Values without a mark were called inactive.

The assay concerns Mel-DCC-11-R. Put plainly: cell viability relative to DMSO control (fraction of DMSO control); higher = less cytotoxic, active = 0.8 or less. As to conditions: 1 µM; 120 h; vemurafenib co-treatment 0 µM. A digest of the protocol:
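Luminescence from ATPlite 1step was read after 120 h in 384-well plates carrying 315 approved anti-cancer drugs (TargetMol), acoustically pre-spotted to give 1 µM in duplicate. Cells were seeded in 40 µl per well: 2500/well NHEM-hTERT immortalized melanocytes and 1500/well patient-derived Mel-DCC-11 and Mel-DCC-11-R, its resistant subline, which was assayed alone and with 8 µM of its selecting drug. Viability was normalised to vehicle-treated controls and averaged across duplicate wells.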
`CS(=O)(=O)OCCCCOS(C)(=O)=O` [Busulfan]: the cell viability was 0.994. For `C=C1CC[C@@H]2[C@](C)(CO)[C@H](O)CC[C@@]2(C)[C@@H]1C/C=C1/C(=O)OC[C@H]1O` [Andrographolide] the value was 0.887; for `N#CC1(c2ccc(NC(=O)c3cccnc3NCc3ccncc3)cc2)CCCC1` [Apatinib], 1.14; for `CN(CCOc1ccc(CC2SC(=O)NC2=O)cc1)c1ccccn1.O=C(O)/C=C\C(=O)O` (stereo unspecified) [Rosiglitazone maleate], 0.97. Turning to `COc1ccc(C(Cl)=C(c2ccc(OC)cc2)c2ccc(OC)cc2)cc1` [Chlorotrianisene], the cell viability is 0.86.

For `O=C(/C=C/c1ccc(O)cc1)c1ccc(O)cc1O` [Isoliquiritigenin], the cell viability is 0.834. For `CCCCCCCCCCCCCCCCOP(=O)([O-])OCC[N+](C)(C)C` [Miltefosine] the value was 0.843.

`COc1cc2c(N3CCN(C(=O)Nc4ccc(OC(C)C)cc4)CC3)ncnc2cc1OCCCN1CCCCC1` [Tandutinib]: the cell viability was 0.907. Take `CCc1cn([C@H]2C[C@H](O)[C@@H](CO)O2)c(=O)[nH]c1=O` [Edoxudine]: the cell viability is 0.776 (active). For `COC(=O)C[C@](O)(CCCC(C)(C)O)C(=O)O[C@@H]1C(OC)=CC23CCCN2CCc2cc4c(cc2[C@H]13)OCO4` (stereo partly specified) [Homoharringtonine] the value was 0.0454 (active); for `CC[C@]1(O)C[C@@H]2C[N@@](CCc3c([nH]c4ccccc34)[C@@](C(=O)OC)(c3cc4c(cc3OC)N(C)[C@H]3[C@@](O)(C(=O)OC)[C@H](OC(C)=O)[C@]5(CC)C=CCN6CC[C@]43[C@@H]65)C2)C1.O=S(=O)(O)O` [Vinblastine sulfate], 0.488 (active); for `CC=Cc1ccc(OC)cc1` (stereo in doubt) [cis-Anethol], 1.26. For the molecule `CCN(CC)CCNC(=O)c1c(C)[nH]c(/C=C2\C(=O)Nc3ccc(F)cc32)c1C.C[C@@H](CC(=O)O)C(=O)O` [Sunitinib Malate], the cell viability was 1.08. Take `COc1cc2nccc(Oc3ccc(NC(=O)Nc4cc(C)on4)c(Cl)c3)c2cc1OC` [Tivozanib]: the cell viability was 1.08. For `C=CC(=O)N1CCC[C@@H](n2nc(-c3ccc(Oc4ccccc4)cc3)c3c(N)ncnc32)C1` [Ibrutinib], the cell viability is 0.855. With `Cn1nnc(-c2ccc(-c3ccc(N4C[C@H](CO)OC4=O)cc3F)cn2)n1` [Torezolid], the cell viability is 0.848.

For `CCc1cc2c(cc1N1CCC(N3CCOCC3)CC1)C(C)(C)c1[nH]c3cc(C#N)ccc3c1C2=O` [Alectinib], the cell viability was 1.12. `Nc1nc(=O)c2c([nH]1)NCC(CNc1ccc(C(=O)N[C@@H](CCC(=O)[O-])C(=O)[O-])cc1)N2C=O.[Ca+2]` (stereo partly specified) [Calcium folinate]: the cell viability is 1.68. The figure for `Cl.Cl.Cl.Cl.Cl.Cl.Cl.Cl.c1cc(CN2CCCNCCNCCCNCC2)ccc1CN1CCCNCCNCCCNCC1` [AMD 3100 octahydrochloride] is 0.999; for `CNC(=O)c1ccc(N2C(=S)N(c3ccc(C#N)c(C(F)(F)F)c3)C(=O)C2(C)C)cc1F` [Enzalutamide] it is 0.889; for `CC[C@@]1(O)C(=O)OCc2c1cc1n(c2=O)Cc2cc3c(CN(C)C)c(O)ccc3nc2-1.Cl` [Topotecan hydrochloride] it is 0.645 (active). On to `CC[C@@H](CO)NCCN[C@@H](CC)CO.Cl.Cl` [Ethambutol dihydrochloride], for which the cell viability was 0.965. Turning to `C=C(c1ccc(C(=O)O)cc1)c1cc2c(cc1C)C(C)(C)CCC2(C)C` [Bexarotene], the cell viability is 1.07.

Consider `CC(O)(P(=O)([O-])O)P(=O)([O-])O.[Na+].[Na+]` [Sodium etidronate], for which the cell viability was 0.787 (active). Take `CNC(=O)c1cc(Oc2ccc(NC(=O)Nc3ccc(Cl)c(C(F)(F)F)c3)cc2)ccn1.Cc1ccc(S(=O)(=O)O)cc1` [Sorafenib tosylate]: the cell viability was 1.02. In the case of `COc1cccc2c1C(=O)c1c(O)c3c(c(O)c1C2=O)C[C@@](O)(C(C)=O)C[C@@H]3O[C@H]1C[C@H](N)[C@H](O)[C@H](C)O1.Cl` [Daunorubicin hydrochloride], the cell viability was 0.0677 (active).
